Experiment [1] in a line: NCI Yeast Anticancer Drug Screen. Data for the rad50 strain (AID 155).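 Note: 0% = growth of vehicle-only cultures of the same strain.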 To be noted: S. cerevisiae rad50 strain growth inhibition; at 50.0 µM; hits give high values. The essentials: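 Relative growth inhibition (compound vs vehicle) was measured in yeast with a defined repair-gene alteration.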
The nature of experiment [2]: NCI Yeast Anticancer Drug Screen. Data for the mec2-1 strain (AID 157). The settings on record: S. cerevisiae mec2-1 strain, at 50.0 µM, hits give high values. The essentials: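 Vehicle-treated cultures served as reference for growth inhibition of compound-exposed mec2-1 yeast.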
Experiment [3] is described as follows: NCI Yeast Anticancer Drug Screen. Data for the sgs1 mgt1 strain (AID 161).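 Note: 0% = growth of cultures given vehicle only.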 The settings on record: S. cerevisiae sgs1 mgt1 strain, at 50.0 µM, hits give high values. The essentials:
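Inhibition of yeast growth, normalised to vehicle-treated controls, is reported for a strain bearing genetic alterations in DNA damage repair.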

The nature of experiment [4]: NCI Yeast Anticancer Drug Screen. Data for the cln2 rad14 strain (AID 165).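 Note: 0% = growth equal to vehicle treated cultures.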 The settings on record: S. cerevisiae cln2 rad14 strain, at 50.0 µM, hits give high values. In short, it runs like this:
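Each compound was tested on cln2 rad14 yeast. Inhibition of growth was calculated against vehicle-exposed controls.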

Experiment [5] can be described thus: NCI Yeast Anticancer Drug Screen. Data for the bub3 strain (AID 167). To be noted: S. cerevisiae bub3 mutant strain, at 50.0 µM, hits give high values. The essentials: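 Screening used yeast with an engineered genetic alteration affecting cell cycle control. Compound-exposed cultures were compared with vehicle cultures, and reduced growth was taken as inhibition.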

The nature of experiment [6]: NCI Yeast Anticancer Drug Screen. Data for the mlh1 rad18 strain (AID 175). To be noted: S. cerevisiae mlh1 rad18 strain growth inhibition; at 50.0 µM; hits give high values. In short, it runs like this:
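Vehicle-treated cultures served as the reference for growth inhibition in a yeast strain carrying DNA damage repair alterations exposed to each compound.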

Each structure is given as a SMILES string. This is part of a sample that, as a whole, favours compounds with a hit. Of some 79,000 tested, about 15% had one in any assay. Unmarked numbers belong to inactive results. Activity calls are given as the source filed them. Cut-off read from the data, not from the text of the source: active = growth inhibition above about 70%; inactive = the rest.

For the compound `NNC(=O)C1C2C=CC(C2)C1C(=O)NN` (stereo not given), the growth inhibition is 7.6% in experiment [1]; -8.05% in experiment [2]; -11.7% in experiment [3]; -35% in experiment [4]; 4.15% in experiment [5]; 4.2% in experiment [6].

Regarding `O=C(O)CCc1c(-c2ccccc2)c(-c2ccccc2)c2n1CCC2`, the growth inhibition in experiment [1] was 49.5%; in experiment [2], 41%; in experiment [3], 56.5%; in experiment [4], -12.6%; in experiment [5], 33.9%; in experiment [6] it was 48.9%.

For `COCn1cnc2c(=O)n(-c3ccc(OC)cc3)c(=S)n(-c3ccc(OC)cc3)c21`, the growth inhibition was 21.1% in experiment [1]; -13.7% in experiment [2]; -28.9% in experiment [3]; -2.65% in experiment [4]; -21.4% in experiment [5]; -53.1% in experiment [6].

Turning to `O=c1[nH]c(=O)c2nccnc2[nH]1`, the growth inhibition is 9.1% in experiment [1]; -0.6% in experiment [2]; -10.7% in experiment [3]; 0.75% in experiment [4]; 5% in experiment [5]; 5.1% in experiment [6].

Regarding `O=C(OCCNC(=O)N1CCOCC1)OCCNC(=O)N1CCOCC1`, the growth inhibition in experiment [1] is -16.8%; in experiment [2] it was -2%; in experiment [3], -8.55%; in experiment [4] it was 40.6%; in experiment [5] it was -3.2%; in experiment [6], 11.3%.

Turning to `Cc1ccc(S(=O)(=O)n2oc(N)c(Cc3ccccc3)c2=O)cc1`, the growth inhibition in experiment [1] is -25.4%; in experiment [2], -0.15%; in experiment [3] it was 7.8%; in experiment [4], -23.5%; in experiment [5], 19.2%; in experiment [6], -2.55%.

As for `CC(=O)N(CCCc1ccccc1)C(C)(C)C`, the growth inhibition in experiment [1] was 5.95%; in experiment [2], 5.3%; in experiment [3], -3.05%; in experiment [4], -22.1%; in experiment [5], 2.25%; in experiment [6], 6.15%.

Turning to `Clc1ccc(C2NC(c3ccccc3)c3c(ccc4ccccc34)O2)cc1Cl` (stereo not given), the growth inhibition in experiment [1] was 86.2% (active); in experiment [2], 92.6% (active); in experiment [3], 92.2% (active); in experiment [4], 88.2% (active); in experiment [5], 90.5% (active); in experiment [6] it was 92.1% (active).

`Nc1ncc2ncn(C3CCC(CO)O3)c2n1` (stereo not given): the growth inhibition in experiment [1] was -6.9%; in experiment [2], -10.1%; in experiment [3] it was -22.2%; in experiment [4] it was -4.65%; in experiment [5] it was -10.8%; in experiment [6], -6.45%.

As to `CC(=O)OC(C)C(=O)C1c2cccc(O)c2C(=O)c2c(O)cc(C)cc21` (stereo not given), the growth inhibition in experiment [1] was 35.6%; in experiment [2], 19.1%; in experiment [3], 19.9%; in experiment [4], 31.4%; in experiment [5], 23.9%; in experiment [6] it was 26.6%.

On to `c1ccc2c(c1)Cc1c(Cc3csc4ccccc34)ccc3cccc-2c13`, for which the growth inhibition in experiment [1] was -14.2%; in experiment [2] it was -22.4%; in experiment [3] it was -4.1%; in experiment [4], 13.3%; in experiment [5] it was -5%; in experiment [6] it was -15.2%.

As for `O=C(O)COc1ccc(C(=O)/C(SS/C(C(=O)c2ccc(OCC(=O)O)c(Cl)c2Cl)=C2\C=C(c3ccccc3Cl)SS2)=C2/C=C(c3ccccc3Cl)SS2)c(Cl)c1Cl`, the growth inhibition in experiment [1] is -20.8%; in experiment [2] it was -29.1%; in experiment [3], -6.05%; in experiment [4], 7.05%; in experiment [5], -19.9%; in experiment [6] it was -27.1%.

Take `NC(=O)c1cc([N+](=O)[O-])cnc1Sc1ncccn1`: the growth inhibition was 40.8% in experiment [1]; 14.9% in experiment [2]; 21.7% in experiment [3]; 18.2% in experiment [4]; 29.9% in experiment [5]; 44.6% in experiment [6].

In the case of `COC(=O)c1ccc(/C=C2\Oc3ccccc3C2=O)cc1`, the growth inhibition was -54.1% in experiment [1]; -62.2% in experiment [2]; -39% in experiment [3]; -8.5% in experiment [4]; -22.9% in experiment [5]; -44.5% in experiment [6].

`C=CC1=C(C)C2=NC1=CC1=NC(=CC3=C(C)C4=C(O)CC(=C5NC(=C2)C(C)C5CCC(=O)OC)C4=N3)C(CC)=C1C` (stereo not given): the growth inhibition is 8.85% in experiment [1]; -1.5% in experiment [2]; 19.4% in experiment [3]; 3.65% in experiment [4]; -2.05% in experiment [5]; 22.2% in experiment [6].

For the compound `CCCCCCC(=O)CC1(C(=O)OC)NC(=S)NC(=O)C1C#N` (stereo not given), the growth inhibition in experiment [1] was 18.1%; in experiment [2] it was 6.85%; in experiment [3], -1.55%; in experiment [4], -0.75%; in experiment [5], -9.55%; in experiment [6] it was 15.8%.

In the case of `COc1cc(/C=C/C=C(C(=O)O)C(=O)O)cc(OC)c1OC`, the growth inhibition in experiment [1] is -5%; in experiment [2], -1.2%; in experiment [3], -14.7%; in experiment [4], -11.4%; in experiment [5] it was -6.2%; in experiment [6], -4.45%.

For `CC(C)C(NC(=O)c1cnc2ccccc2n1)C(=O)O` (stereo not given), the growth inhibition in experiment [1] was -8.15%; in experiment [2], -5.5%; in experiment [3], 0.4%; in experiment [4], -51.7%; in experiment [5], 6.35%; in experiment [6], 7.75%.

Take `Cc1ccc(S(=O)(=O)N/N=C/c2oc(-c3ccccc3Cl)c(-c3ccccc3Cl)c2[N+](=O)[O-])cc1`: the growth inhibition in experiment [1] was 54.2%; in experiment [2], 45.3%; in experiment [3] it was 58.5%; in experiment [4], 38.4%; in experiment [5], 41.5%; in experiment [6], 48.1%.

On to `CCSCC(C)C(=O)OC` (stereo not given), for which the growth inhibition in experiment [1] is -26.6%; in experiment [2], -0.4%; in experiment [3], -14.3%; in experiment [4] it was 23.6%; in experiment [5], 2.85%; in experiment [6] it was -40.3%.
